A selection: hits, their analogues and other compounds. The true share with any hit is near 21%.
Pf growth 96h = P. falciparum growth inhibition at 96 hour, primary screen for plastid delayed-death inhibitors; hit rate 6.9% among 320,000; P. falciparum luciferase reporter growth, 96 h; Potency, µM (highest dose often 28.7 µM), hits mostly inhibitors
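Luminescence readout: decreased luciferase signal marks inhibited growth of reporter-expressing P. falciparum in infected red cells (2% hematocrit, 0.05% parasitemia final), exposed to compound two generations (96 h, 37 C, 5% CO2).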
NS1 function inh = influenza NS1 inhibition; Potency, µM (top dose mostly 46.1 µM); hit rate 0.4% among 270,000; calls by dose curve; note: actives are rising curves; nearly all actives have a fitted effect of over 50% in size
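Compounds were scored for reversing the slow growth caused by influenza A NS1 in S. cerevisiae, measured by optical density at 600 nm. Assay medium contained 2% galactose at pH 6.0; NS1-free yeast of the same strain were the positive control.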
Pf growth 48h = P. falciparum growth inhibition at 48 hours (one generation); P. falciparum luciferase growth in erythrocytes, 48 h; Potency, µM (highest dose often 28.7 µM), actives largely listed as inhibitors; hit rate 5.9% among 310,000
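Firefly luciferase activity from engineered P. falciparum reports growth; inhibitors lower the luminescent signal. Cultures contained 2% hematocrit erythrocytes at 0.1% final parasitemia.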
Cycloheximide cs = counter-screen hit for Shiga toxin inhibitors, cycloheximide | hit rate 12% among 300,000 | max response, % | AID 2314 | cell reporter, cycloheximide protein synthesis inhibition counterscreen; in the data active = max response mostly above about 13%, no sharp cut-off; inactive = mostly below about 14%; note: read at 38.3 µM for the half of the compounds with a filed dose
Shiga inhibitor = inhibitors of Shiga toxin in Vero cells | hit rate 9.2% among 290,000 | AID 2315 | Vero cells, Shiga toxin protein synthesis inhibition reporter | inhibition, % at 38.7 µM; in the data active = inhibition mostly above about 28%, no sharp cut-off; inactive = mostly below about 43%
A number is an active result; 0 = inactive; ? = inconclusive; - = no result given; + = active, no number; [ ] = another dose, or the depositor's remark. Unless noted, calls come from the whole dose curve; as a rule, active = well fitted inhibition curve with a large enough effect; inconclusive = small, poorly fitted or top-dose-only effect, or another doubt; inactive = no such curve, though single readings can be large or run the other way.

SMILES	Pf growth 96h	NS1 function inh	Pf growth 48h	Cycloheximide cs	Shiga inhibitor
COc1ccc(N2C(=O)CC(N3CCN(c4nc5ccccc5s4)CC3)C2=O)cc1 (configuration not stated)	4.7µM	0	0	0	0
CCOC(=O)C1(Cc2cccc(F)c2)CCN(Cc2cnc(C)s2)CC1	2.3µM	0	?	0	0
O=C(COC(=O)/C=C/c1nc2ccccc2s1)Nc1cccc(Cl)c1Cl	0	0	0	0	0
CCN(CC)c1ccc2cc(C(=O)Nc3ccccn3)c(=O)oc2c1	0	0	0	79	63
CCOc1nc(NCCC2=CCCCC2)nc(N2CCOCC2)n1	0	0	0	0	0
Cc1nc(Sc2ccccc2)c(C#N)cc1-c1ccccc1	?	0	?	28	50
COc1ccc(/C(N)=N/OC(=O)CCc2ccccc2)cc1OC	0	0	0	27	0
O=C(O)c1ccc(/C=C/C(=O)c2ccc3c(c2)OCCCO3)cc1	0	0	0	105	92
CS(=O)(=O)Nc1ccc(C2=NN(C(=O)c3ccco3)C(c3ccccc3)C2)cc1 (configuration not stated)	?	0	0	0	0
CN1CCN(CC(=O)Nc2ccc(Oc3ccccc3)cc2)CC1	0	0	?	0	0
Cc1noc(C)c1CSc1nnc2sc3ccccc3n12	0	0	0	0	0
Cc1cc(N2CCOCC2)nc2ccccc12	?	0	0	15	49
CCCOc1ccc(C=Nc2ccc(OC)c(S(=O)(=O)N3CCOCC3)c2)c(O)c1	0	-	0	-	-
O=C(COc1ccc2c(c1)CCC2)NCc1ccc(Cl)cc1	0	0	0	0	0
C=CCN(C)CCCNC(=O)/C=N/O	0	0	0	0	0
Cc1ccccc1CSCCNC(=O)Nc1ccccc1	0	0	?	15.1	0
COCCn1c(C)cc(C(=O)COC(=O)c2cccc(O)c2)c1C	0	0	?	0	0
Cc1nc(/N=C(\N)N(C)C)[nH]c(=O)c1C	0	0	0	0	0
CCc1ccc2nc3nc(C)cc(C)c3c(N)c2c1	1.7µM	0	?	20	91
O=C(NC1CCS(=O)(=O)C1)c1cccc(S(=O)(=O)N2CCCC2)c1 (configuration not stated)	0	0	0	0	0
O=C(NNC(=O)c1ccccc1C(=O)O)c1ccc(O)cc1	0	0	0	23	0
CCn1c(=N)n(CC(O)COc2cccc(C)c2)c2ccccc21 (configuration not stated)	?	0	?	0	0
CC(=O)Nc1cc(C)c2nc(NC(C)=O)sc2c1	0	0	0	30	60
O=C(CNC(=O)/C(=C/c1ccccc1)NC(=O)c1ccc(Br)cc1)OCc1ccccc1	0	0	0	0	0
N#Cc1cnc(Sc2ccccc2)nc1	0.033µM	-	?	0	0
SMILES	Pf growth 96h	NS1 function inh	Pf growth 48h	Cycloheximide cs	Shiga inhibitor
Cc1cccc(NC(=O)C2CCCN(S(=O)(=O)c3cccc4cccnc34)C2)c1 (configuration not stated)	?	0	-	0	0
O=S(=O)(Nc1cc(S(=O)(=O)N2CCOCC2)ccc1O)c1ccc2c(c1)OCCCO2	0	-	0	-	-
CCOC(=O)c1sc2c(c1C)c(=O)c(C(=O)OCC)cn2CC	0	0	2.33µM	0	0
Cc1cccc(NC(=O)C2C3CCCCC32)c1 (configuration not stated)	0.19µM	0	0	32	25
Cc1ccc(NC(=O)c2cc(=O)c3ccccc3o2)cc1S(=O)(=O)N1CCOCC1	4.65µM	0	8.28µM	0	0
Cc1cc(C)nc(NC(=O)c2ccc(Br)s2)n1	0	0	0	0	-
Cc1ccc(-c2[nH][nH]c(=O)c(=O)c2N=Nc2ccccc2)cc1	0	0	0	0	0
CN(C)CCNC(=O)c1cc2c(s1)-c1ccccc1OC2	?	0	-	40.2	46.6
COc1ccc(CCN(C)C(=O)CN2C(=O)c3ccccc3S2(=O)=O)cc1OC	-	0	0	0	0
CCS(=O)(=O)n1nc(-c2ccccc2)nc1N	0	0	0	0	0
CC(=O)Nc1sc(N/N=C\c2ccccc2)nc1-c1cccs1	?	0	?	31	+
COCCC(=O)N1CCC(Oc2ccc(C(=O)NCc3ncc(C)[nH]3)cc2)CC1	?	0	0	0	0
COc1ccc(CC(=O)OCC(=O)Nc2ccc3c(c2)OCO3)cc1	0	-	0	0	0
